# In PubChem BioAssay (NCI):
# This is part of a sample that, as a whole, favours compounds with a hit. Of some 79,000 tested, about 15% had one in any assay. A number with no mark means an inactive call. The source made the active and inactive calls. Cut-off read from the data, not from the text of the source: active = growth inhibition above about 70%; inactive = the rest.
# Legend:
# [1] = NCI Yeast Anticancer Drug Screen. Data for the rad50 strain (AID 155);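 note: 0% = growth of vehicle-only cultures of the same strain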; settings: S. cerevisiae rad50 strain growth inhibition, stronger effect = higher value
# Procedure, shortened: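 Vehicle-treated cultures provide the reference for the growth inhibition reported for compound-exposed, repair-deficient yeast.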
# [2] = NCI Yeast Anticancer Drug Screen. Data for the mec2-1 strain (AID 157); settings: S. cerevisiae mec2-1 strain, stronger effect = higher value
# Procedure, shortened: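 Vehicle-treated cultures served as reference for growth inhibition of compound-exposed mec2-1 yeast.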
# [3] = NCI Yeast Anticancer Drug Screen. Data for the sgs1 mgt1 strain (AID 161);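 note: 0% = growth of cultures given vehicle only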; settings: S. cerevisiae sgs1 mgt1 strain, stronger effect = higher value
# Procedure, shortened: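 Mutant yeast exposed to compound; growth scored against vehicle-only wells.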
# [4] = NCI Yeast Anticancer Drug Screen. Data for the cln2 rad14 strain (AID 165);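 note: 0% = growth equal to vehicle treated cultures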; settings: S. cerevisiae cln2 rad14 strain, stronger effect = higher value
# Procedure, shortened: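 Each compound was tested on cln2 rad14 yeast. Inhibition of growth was calculated against vehicle-exposed controls.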
# [5] = NCI Yeast Anticancer Drug Screen. Data for the bub3 strain (AID 167); settings: S. cerevisiae bub3 mutant strain, stronger effect = higher value
# Procedure, shortened: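 Mutant yeast screening strain plus compound; vehicle-treated cultures serve as the 0% inhibition reference.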
# [6] = NCI Yeast Anticancer Drug Screen. Data for the mlh1 rad18 strain (AID 175); settings: S. cerevisiae mlh1 rad18 strain growth inhibition, stronger effect = higher value
# Procedure, shortened: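 Vehicle-treated cultures served as the reference for growth inhibition in a yeast strain carrying DNA damage repair alterations exposed to each compound.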
# [7] = at 5.0 µM (retest, dose inferred, filed as 0.5)
# [8] = at 50.0 µM (retest, dose inferred, filed as 5.0)
SMILES,"growth inhibition [1, 7] [%]","growth inhibition [1, 8]",growth inhibition ([1]; at 50.0 µM),"growth inhibition [2, 7] [%]","growth inhibition [2, 8]",growth inhibition ([2]; at 50.0 µM),"growth inhibition [3, 7] [%]","growth inhibition [3, 8]",growth inhibition ([3]; at 50.0 µM),"growth inhibition [4, 7] [%]","growth inhibition [4, 8]",growth inhibition ([4]; at 50.0 µM),"growth inhibition [5, 7] [%]","growth inhibition [5, 8]",growth inhibition ([5]; at 50.0 µM),"growth inhibition [6, 7] [%]","growth inhibition [6, 8]",growth inhibition ([6]; at 50.0 µM)
FC1(F)C2=C(SC3=C(S2)C(F)(F)C3(F)F)C1(F)F,9,99% (active),99.2% (active),-4,98% (active),70.5% (active),38,100% (active),99.1% (active),6,95% (active),74.9% (active),-7,95% (active),97.7% (active),19,97% (active),97.7% (active)
CC(C)C(=O)/C=C/c1c(Cl)cccc1Cl,22,26%,26.6%,14,22%,41.9%,11,20%,48.4%,16,28%,46%,22,18%,54.9%,19,21%,43.6%
COc1ccc2c(c1)OC(c1ccccc1O)CC2=O (stereo not given),0,-17%,55.9%,-44,-30%,24.1%,-10,11%,72.1% (active),-14,12%,20.7%,-2,-9%,55.5%,-70,-34%,36.5%
O=C1c2c(Br)sc(Br)c2[C@@H](NC(=O)C(F)(F)F)C1Br (stereo not given in full),8,99% (active),89.3% (active),3,97% (active),81.2% (active),19,99% (active),97% (active),-1,93% (active),28.1%,-3,94% (active),80% (active),17,99% (active),91.8% (active)
Cc1ccc(S(=O)(=O)N/N=C2\CC(C)OC3=C2CCCCCC3)cc1 (stereo not given),13,95% (active),75.5% (active),0,94% (active),79.3% (active),1,93% (active),61.1%,-3,92% (active),77.5% (active),1,95% (active),75.6% (active),31,95% (active),67.8%
Cc1c(Cl)c(Cl)cc([N+](=O)[O-])c1Cl,41,49%,24.9%,51,45%,37.6%,-5,15%,46%,31,47%,-6.9%,11,38%,52.4%,25,46%,19.4%
CC(C)(C)C(=O)CC(Cc1nccc2ccccc12)c1ccco1 (stereo not given),-3,94% (active),98.7% (active),-5,96% (active),99.2% (active),-3,97% (active),98.7% (active),2,94% (active),98% (active),-1,94% (active),99.2% (active),-8,97% (active),98.9% (active)
C=C1C(=O)OC2/C=C(\C(=O)O)CC/C=C(\C)CC(OC(=O)/C=C(\C)CC)C12 (stereo not given),-1,79% (active),94% (active),-5,79% (active),68.2%,-1,79% (active),77.1% (active),-19,69%,69.8%,-7,84% (active),84.2% (active),-4,93% (active),77.1% (active)
CC(=O)/C(=C\c1cccc(Cl)c1)C(=O)CCN(C)C,24,29%,14.8%,20,33%,28.8%,20,29%,50.5%,25,29%,21.4%,13,34%,4.4%,23,40%,25.1%
COC(=O)c1ccc([N+](=O)[O-])o1,7,42%,70.7% (active),7,38%,46.4%,4,26%,76.8% (active),-5,5%,23.2%,0,71% (active),62.1%,13,56%,72.3% (active)
